# In the supplement of paper PMC9262897, “Low-cost anti-mycobacterial drug discovery using engineered E. coli” (Nature Communications, 2022):
# Counter-ions that a name gives are not always drawn. ± gives the standard deviation of the averaged measurements.
# Key:
# Test in all cases: growth (OD600 after 10 h); higher = more growth (less inhibition)
# [1] = test system: E. coli TESEC Alr+ wild-type control; settings: compound 0.1 mM; raw OD600 reference: median of DMSO wells 0.241, cell-free background 0.041
# Method: (§1)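 TESEC Mtb Alr E. coli, or the Alr+ wild-type control, in 384-well plates with Prestwick library compounds at 0.1 mM and 1% DMSO, across arabinose induction levels of 1E3 to 1E7 nM. Growth is read as OD600 after 10 h at 37 °C in triplicate biological replicates.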
# E. coli TESEC Mtb Alr [2] = settings: compound 0.1 mM
# Method: as §1
# E. coli TESEC Mtb Asd = settings: compound 0.1 mM
# Method: (§2)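 TESEC E. coli strains in which the native enzyme is deleted and replaced by arabinose-inducible Mtb Asd, DapB, CysH or TrpD, each grown in its selective medium. Strains were screened against the Prestwick library at 0.1 mM and 1% DMSO in 384-well format at low and high arabinose induction. Growth is read as OD600 after 10 h in triplicate.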
# E. coli TESEC Mtb DapB = settings: compound 0.1 mM
# Method: as §2
# E. coli TESEC Mtb Alr [3] = settings: compound 0.1 mM; remark: listed apart in the source
# Method: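 TESEC Mtb Alr E. coli (ΔaraC ΔtolC ΔentC Δalr ΔdadX, arabinose-inducible Mtb Alr) or the Alr+ wild-type control strain, grown in defined M9-fructose medium without D-alanine in 96-well plates with Prestwick library compounds at 0.1 mM and 1% DMSO. Low Alr induction is 0.1 µM arabinose and high induction is 10 mM arabinose.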
# [4] = arabinose 1000 nM, raw OD600 reference: median of DMSO wells 0.294, cell-free background 0.041
# [5] = arabinose 10000 nM, raw OD600 reference: median of DMSO wells 0.264, cell-free background 0.041
# [6] = arabinose 100000 nM, raw OD600 reference: median of DMSO wells 0.201, cell-free background 0.041
# [7] = arabinose 1000000 nM, raw OD600 reference: median of DMSO wells 0.193, cell-free background 0.041
# [8] = arabinose 10000000 nM, raw OD600 reference: median of DMSO wells 0.146, cell-free background 0.041
# [9] = arabinose induction (level): High, raw OD600 reference: median of DMSO wells 0.331, cell-free background 0.041
# [10] = arabinose induction (level): Low, raw OD600 reference: median of DMSO wells 0.417, cell-free background 0.041
# [11] = arabinose induction (level): High, raw OD600 reference: median of DMSO wells […], cell-free background 0.041
# [12] = arabinose induction (level): Low, raw OD600 reference: median of DMSO wells 0.227, cell-free background 0.041
# [13] = arabinose 100 nM, raw OD600 reference: median of DMSO wells 0.413, cell-free background 0.052
# [14] = arabinose 10000000 nM, raw OD600 reference: median of DMSO wells […], cell-free background 0.052
SMILES,growth [1],growth (E. coli TESEC Mtb Alr [2]; [4]),growth (E. coli TESEC Mtb Alr [2]; [5]),growth (E. coli TESEC Mtb Alr [2]; [6]),growth (E. coli TESEC Mtb Alr [2]; [7]),growth (E. coli TESEC Mtb Alr [2]; [8]),growth (E. coli TESEC Mtb Asd; [9]),growth (E. coli TESEC Mtb Asd; [10]),growth (E. coli TESEC Mtb DapB; [11]),growth (E. coli TESEC Mtb DapB; [12]),growth (E. coli TESEC Mtb Alr [3]; [13]),growth (E. coli TESEC Mtb Alr [3]; [14])
COc1ccc(OC)c(C(O)C(C)N)c1 (configuration not stated) [Methoxamine hydrochloride],0.241 ± 0.0052,0.292 ± 0.0063,0.27 ± 0.005,0.212 ± 0.024,0.187 ± 0.003,0.148 ± 0.0068,0.272 ± 0.074,0.409 ± 0.021,0.223 ± 0.033,0.222 ± 0.028,0.413 ± 0.011,0.334 ± 0.023
COc1ccc2c(c1)[C@]13CCCC[C@@H]1[C@H](C2)N(C)CC3 [Dextromethorphan hydrobromide monohydrate],0.1976 ± 0.0013,0.25 ± 0.005,0.255 ± 0.0068,0.2 ± 0.027,0.154 ± 0.0044,0.142 ± 0.002,0.168 ± 0.015,0.29 ± 0.045,0.17 ± 0.015,0.232 ± 0.031,0.42 ± 0.006,0.355 ± 0.015
CN[C@@H]1C[C@@H](c2ccc(Cl)c(Cl)c2)c2ccccc21 [Indatraline hydrochloride],0.0397 ± 0.00076,0.0417 ± 0.00046,0.0413 ± 0.00055,0.0425 ± 0.0013,0.03897 ± 0.00015,0.0445 ± 0.002,0.0513 ± 0.0011,0.0522 ± 0.0001,0.052 ± 0.0016,0.05117 ± 0.00042,0.24 ± 0.15,0.0505 ± 0.00096
O=P1(NCCCl)OCCCN1CCCl (configuration not stated) [Ifosfamide],0.233 ± 0.012,0.301 ± 0.027,0.2741 ± 0.0022,0.175 ± 0.022,0.192 ± 0.0026,0.137 ± 0.0089,0.374 ± 0.074,0.48 ± 0.032,0.204 ± 0.0083,0.222 ± 0.026,0.417 ± 0.011,0.359 ± 0.01
CC(=O)OCC(=O)[C@H]1CC[C@H]2[C@@H]3CC[C@H]4C[C@H](O)CC[C@]4(C)[C@H]3C(=O)C[C@]12C [Alfadolone acetate],0.15 ± 0.0034,0.196 ± 0.003,0.222 ± 0.0029,0.194 ± 0.0054,0.153 ± 0.0021,0.109 ± 0.0024,0.289 ± 0.075,0.19 ± 0.0093,0.137 ± 0.0076,0.157 ± 0.03,0.395 ± 0.007,0.257 ± 0.0074
CC(C)C[C@H]1C(=O)N2CCC[C@H]2[C@]2(O)O[C@](NC(=O)[C@@H]3C=C4c5cccc6[nH]c(Br)c(c56)C[C@H]4N(C)C3)(C(C)C)C(=O)N12 [Bromocryptine mesylate],0.108 ± 0.0027,0.112 ± 0.058,0.108 ± 0.0015,0.187 ± 0.12,0.0887 ± 0.025,0.191 ± 0.013,0.208 ± 0.056,0.117 ± 0.047,0.236 ± 0.07,0.229 ± 0.018,0.401 ± 0.0088,0.323 ± 0.067
